# According to PubChem BioAssay (NCI):
# About 79,000 compounds went through this panel and 15% of them were active in at least one assay; those are over-represented in the sample as a whole. Unmarked numbers belong to inactive results. The source made the active and inactive calls. No stated cut-off is given here; in the data, active means growth inhibition above about 70%; inactive means the rest.
# Legend:
# [1] = NCI Yeast Anticancer Drug Screen. Data for the rad52 strain (AID 147);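 further: 0% = growth of vehicle-treated control cultures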; settings: S. cerevisiae rad52 mutant growth inhibition, hits give high values
# Outline: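 Vehicle-treated cultures served as the reference for growth inhibition of compound-exposed yeast bearing a DNA repair mutation.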
# [2] = NCI Yeast Anticancer Drug Screen. Data for the wt1 strain (AID 149);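 further: 0% = growth of vehicle-treated wt1 cultures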; settings: S. cerevisiae wt1 strain (SPY 50644) growth inhibition, hits give high values
# Outline: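 The wt1 strain was treated with compounds, and growth was compared with vehicle-treated cultures to give inhibition.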
# [3] = NCI Yeast Anticancer Drug Screen. Data for the rad50EPP+ strain (AID 151);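 further: 0% = growth of vehicle-treated control cultures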; settings: S. cerevisiae rad50 mutant strain, hits give high values
# Outline: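 In this screen, rad50EPP+ yeast were exposed to compounds. Growth inhibition was scored against vehicle-treated controls.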
# [4] = NCI Yeast Anticancer Drug Screen. Data for the mgt1 strain (AID 153); settings: S. cerevisiae mgt1 mutant growth inhibition, hits give high values
# Outline: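 mgt1 strain exposed; growth vs vehicle control recorded as inhibition.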
# [5] = NCI Yeast Anticancer Drug Screen. Data for the rad50 strain (AID 155);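 further: 0% = growth of vehicle-only cultures of the same strain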; settings: S. cerevisiae rad50 strain growth inhibition, hits give high values
# Outline: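 Cells are treated with compound, grown, and their growth is then scored against vehicle-only cultures of the same repair-deficient yeast strain.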
# [6] = NCI Yeast Anticancer Drug Screen. Data for the mec2-1 strain (AID 157); settings: S. cerevisiae mec2-1 strain, hits give high values
# Outline: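 Vehicle-treated cultures served as reference for growth inhibition of compound-exposed mec2-1 yeast.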
# [7] = NCI Yeast Anticancer Drug Screen. Data for the rad14 strain (AID 159);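 further: 0% = growth of vehicle-treated control cultures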; settings: S. cerevisiae rad14 strain growth inhibition, hits give high values
# Outline: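 Readout: yeast growth inhibition, referenced to vehicle-only cultures. Strain bears a defined alteration in DNA damage repair.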
# [8] = NCI Yeast Anticancer Drug Screen. Data for the sgs1 mgt1 strain (AID 161);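 further: 0% = growth of cultures given vehicle only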; settings: S. cerevisiae sgs1 mgt1 strain, hits give high values
# Outline: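 Read-out: growth inhibition vs vehicle controls. Cells: mutant yeast strain deficient in DNA damage repair.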
# [9] = NCI Yeast Anticancer Drug Screen. Data for the CLN2oe strain (AID 163);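 further: 0% = growth of vehicle-only control cultures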; settings: S. cerevisiae CLN2oe strain, hits give high values
# Outline: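 Inhibition relative to vehicle-treated yeast is reported. Cells: strain with genetic alteration in cell-cycle control, grown with compound.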
# [10] = NCI Yeast Anticancer Drug Screen. Data for the cln2 rad14 strain (AID 165);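 further: 0% = growth equal to vehicle treated cultures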; settings: S. cerevisiae cln2 rad14 strain, hits give high values
# Outline: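 Each compound was tested on cln2 rad14 yeast. Inhibition of growth was calculated against vehicle-exposed controls.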
# [11] = NCI Yeast Anticancer Drug Screen. Data for the bub3 strain (AID 167); settings: S. cerevisiae bub3 mutant strain, hits give high values
# Outline: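 Part of a panel of yeast mutants defective in DNA damage repair or cell cycle regulation. Each strain is grown with compound, and inhibition is calculated relative to solvent-treated cultures.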
# [12] = NCI Yeast Anticancer Drug Screen. Data for the wt2 strain (AID 169);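 further: 0% = growth of vehicle-treated yeast cultures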; settings: S. cerevisiae wt2 strain growth inhibition, hits give high values
# Outline: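 Inhibition of yeast growth was determined after compound treatment, normalised to controls receiving only vehicle.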
# [13] = NCI Yeast Anticancer Drug Screen. Data for the sgs1 strain (AID 173);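 further: 0% = growth of vehicle-only control cultures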; settings: S. cerevisiae sgs1 mutant, hits give high values
# Outline: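 Screen format: yeast with repair or checkpoint alterations, compound exposure, growth read relative to vehicle.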
# [14] = NCI Yeast Anticancer Drug Screen. Data for the mlh1 rad18 strain (AID 175); settings: S. cerevisiae mlh1 rad18 strain growth inhibition, hits give high values
# Outline: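 Vehicle-treated cultures served as the reference for growth inhibition in a yeast strain carrying DNA damage repair alterations exposed to each compound.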
# [15] = NCI Yeast Anticancer Drug Screen. Data for the rad18 strain (AID 177); settings: S. cerevisiae rad18 mutant growth inhibition, hits give high values
# Outline: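 Test articles were incubated with altered yeast defective in DNA damage repair. Results are given as inhibition of growth versus vehicle.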
# [16] = at 5.0 µM (retest, dose inferred, filed as 0.5)
# [17] = at 50.0 µM (retest, dose inferred, filed as 5.0)
structure (smiles),measurement,setting,value
CCC(=O)c1cc(C(=O)C(=S)SC)cc(C(=O)C(=S)SC)c1,growth inhibition,[1]; at 1.2 µM,1%
same,growth inhibition,[1]; at 3.7 µM,57%
same,growth inhibition,[1]; at 11.0 µM,97% (active)
same,growth inhibition,[1]; at 33.0 µM,97% (active)
same,growth inhibition,[1]; at 100.0 µM,90% (active)
same,growth inhibition,[2]; at 1.2 µM,-2%
same,growth inhibition,[2]; at 3.7 µM,17%
same,growth inhibition,[2]; at 11.0 µM,93% (active)
same,growth inhibition,[2]; at 33.0 µM,98% (active)
same,growth inhibition,[2]; at 100.0 µM,96% (active)
same,growth inhibition,[3]; at 1.2 µM,3%
same,growth inhibition,[3]; at 3.7 µM,50%
same,growth inhibition,[3]; at 11.0 µM,86% (active)
same,growth inhibition,[3]; at 33.0 µM,96% (active)
same,growth inhibition,[3]; at 100.0 µM,93% (active)
same,growth inhibition,[4]; at 1.2 µM,-12%
same,growth inhibition,[4]; at 3.7 µM,51%
same,growth inhibition,[4]; at 11.0 µM,99% (active)
same,growth inhibition,[4]; at 33.0 µM,98% (active)
same,growth inhibition,[4]; at 100.0 µM,95% (active)
same,growth inhibition,[5]; at 1.2 µM,1%
same,growth inhibition,[5]; at 3.7 µM,43%
same,growth inhibition,[5]; [16],30%
same,growth inhibition,[5]; at 11.0 µM,96% (active)
same,growth inhibition,[5]; at 33.0 µM,97% (active)
same,growth inhibition,[5]; [17],96% (active)
same,growth inhibition,[5]; at 50.0 µM,85.4% (active)
same,growth inhibition,[5]; at 100.0 µM,89% (active)
same,growth inhibition,[6]; at 1.2 µM,-9%
same,growth inhibition,[6]; at 3.7 µM,36%
same,growth inhibition,[6]; [16],56%
same,growth inhibition,[6]; at 11.0 µM,98% (active)
same,growth inhibition,[6]; at 33.0 µM,98% (active)
same,growth inhibition,[6]; [17],96% (active)
same,growth inhibition,[6]; at 50.0 µM,86.8% (active)
same,growth inhibition,[6]; at 100.0 µM,95% (active)
same,growth inhibition,[7]; at 1.2 µM,1%
same,growth inhibition,[7]; at 3.7 µM,22%
same,growth inhibition,[7]; at 11.0 µM,94% (active)
same,growth inhibition,[7]; at 33.0 µM,98% (active)
same,growth inhibition,[7]; at 100.0 µM,95% (active)
same,growth inhibition,[8]; [16],22%
same,growth inhibition,[8]; [17],96% (active)
same,growth inhibition,[8]; at 50.0 µM,85.3% (active)
same,growth inhibition,[9]; at 1.2 µM,28%
same,growth inhibition,[9]; at 3.7 µM,69%
same,growth inhibition,[9]; at 11.0 µM,96% (active)
same,growth inhibition,[9]; at 33.0 µM,98% (active)
same,growth inhibition,[9]; at 100.0 µM,91% (active)
same,growth inhibition,[10]; [16],-3%
same,growth inhibition,[10]; [17],37%
same,growth inhibition,[10]; at 50.0 µM,88.7% (active)
same,growth inhibition,[11]; at 1.2 µM,6%
same,growth inhibition,[11]; at 3.7 µM,44%
same,growth inhibition,[11]; [16],35%
same,growth inhibition,[11]; at 11.0 µM,98% (active)
same,growth inhibition,[11]; at 33.0 µM,98% (active)
same,growth inhibition,[11]; [17],68%
same,growth inhibition,[11]; at 50.0 µM,86.7% (active)
same,growth inhibition,[11]; at 100.0 µM,91% (active)
same,growth inhibition,[12]; at 1.2 µM,19%
same,growth inhibition,[12]; at 3.7 µM,59%
same,growth inhibition,[12]; at 11.0 µM,98% (active)
same,growth inhibition,[12]; at 33.0 µM,98% (active)
same,growth inhibition,[12]; at 100.0 µM,94% (active)
same,growth inhibition,[13]; at 1.2 µM,27%
same,growth inhibition,[13]; at 3.7 µM,62%
same,growth inhibition,[13]; at 11.0 µM,98% (active)
same,growth inhibition,[13]; at 33.0 µM,98% (active)
same,growth inhibition,[13]; at 100.0 µM,95% (active)
same,growth inhibition,[14]; [16],42%
same,growth inhibition,[14]; [17],96% (active)
same,growth inhibition,[14]; at 50.0 µM,86.8% (active)
COc1cccc(/C=N/C(/N=C/c2cccc(OC)c2O)c2cccc(OC)c2O)c1O,growth inhibition,[1]; at 1.2 µM,1%
same,growth inhibition,[1]; at 3.7 µM,5%
same,growth inhibition,[1]; at 11.0 µM,23%
same,growth inhibition,[1]; at 33.0 µM,67%
same,growth inhibition,[1]; at 100.0 µM,97% (active)
same,growth inhibition,[2]; at 1.2 µM,-1%
same,growth inhibition,[2]; at 3.7 µM,1%
same,growth inhibition,[2]; at 11.0 µM,7%
same,growth inhibition,[2]; at 33.0 µM,26%
same,growth inhibition,[2]; at 100.0 µM,91% (active)
same,growth inhibition,[3]; at 1.2 µM,2%
same,growth inhibition,[3]; at 3.7 µM,15%
same,growth inhibition,[3]; at 11.0 µM,61%
same,growth inhibition,[3]; at 33.0 µM,93% (active)
same,growth inhibition,[3]; at 100.0 µM,98% (active)
same,growth inhibition,[4]; at 1.2 µM,-1%
same,growth inhibition,[4]; at 3.7 µM,-2%
same,growth inhibition,[4]; at 11.0 µM,5%
same,growth inhibition,[4]; at 33.0 µM,36%
same,growth inhibition,[4]; at 100.0 µM,98% (active)
same,growth inhibition,[5]; at 1.2 µM,4%
same,growth inhibition,[5]; at 3.7 µM,-28%
same,growth inhibition,[5]; [16],19%
same,growth inhibition,[5]; at 11.0 µM,52%
same,growth inhibition,[5]; at 33.0 µM,87% (active)
same,growth inhibition,[5]; [17],79% (active)
same,growth inhibition,[5]; at 50.0 µM,89.5% (active)
same,growth inhibition,[5]; at 100.0 µM,97% (active)
same,growth inhibition,[6]; at 1.2 µM,-1%
same,growth inhibition,[6]; at 3.7 µM,2%
same,growth inhibition,[6]; [16],-4%
same,growth inhibition,[6]; at 11.0 µM,8%
same,growth inhibition,[6]; at 33.0 µM,25%
same,growth inhibition,[6]; [17],27%
same,growth inhibition,[6]; at 50.0 µM,87% (active)
same,growth inhibition,[6]; at 100.0 µM,96% (active)
same,growth inhibition,[7]; at 1.2 µM,1%
same,growth inhibition,[7]; at 3.7 µM,6%
same,growth inhibition,[7]; at 11.0 µM,19%
same,growth inhibition,[7]; at 33.0 µM,73% (active)
same,growth inhibition,[7]; at 100.0 µM,99% (active)
same,growth inhibition,[8]; [16],4%
same,growth inhibition,[8]; [17],71% (active)
same,growth inhibition,[8]; at 50.0 µM,86.7% (active)
same,growth inhibition,[9]; at 1.2 µM,-2%
same,growth inhibition,[9]; at 3.7 µM,3%
same,growth inhibition,[9]; at 11.0 µM,8%
same,growth inhibition,[9]; at 33.0 µM,20%
same,growth inhibition,[9]; at 100.0 µM,54%
same,growth inhibition,[10]; [16],-1%
same,growth inhibition,[10]; [17],34%
same,growth inhibition,[10]; at 50.0 µM,45%
same,growth inhibition,[11]; at 1.2 µM,-2%
same,growth inhibition,[11]; at 3.7 µM,-1%
same,growth inhibition,[11]; [16],-5%
same,growth inhibition,[11]; at 11.0 µM,1%
same,growth inhibition,[11]; at 33.0 µM,39%
same,growth inhibition,[11]; [17],43%
same,growth inhibition,[11]; at 50.0 µM,67%
same,growth inhibition,[11]; at 100.0 µM,98% (active)
same,growth inhibition,[12]; at 1.2 µM,0%
same,growth inhibition,[12]; at 3.7 µM,7%
same,growth inhibition,[12]; at 11.0 µM,4%
same,growth inhibition,[12]; at 33.0 µM,24%
same,growth inhibition,[12]; at 100.0 µM,93% (active)
same,growth inhibition,[13]; at 1.2 µM,-1%
same,growth inhibition,[13]; at 3.7 µM,3%
same,growth inhibition,[13]; at 11.0 µM,19%
same,growth inhibition,[13]; at 33.0 µM,67%
same,growth inhibition,[13]; at 100.0 µM,98% (active)
same,growth inhibition,[14]; [16],4%
same,growth inhibition,[14]; [17],65%
same,growth inhibition,[14]; at 50.0 µM,94.8% (active)
same,growth inhibition,[15]; at 1.2 µM,-1%
same,growth inhibition,[15]; at 3.7 µM,9%
same,growth inhibition,[15]; at 11.0 µM,21%
same,growth inhibition,[15]; at 33.0 µM,68%
same,growth inhibition,[15]; at 100.0 µM,98% (active)
